Test results: PubChem BioAssay (NCI)
The panel holds about 79,000 compounds, 15% with a hit somewhere; the sample as a whole holds those more often. Unmarked numbers belong to inactive results. Active and inactive are the calls of the source. No stated cut-off is given here; in the data, active means growth inhibition above about 70%; inactive means the rest.

Tests used:
[1] = NCI Yeast Anticancer Drug Screen. Data for the rad50 strain (AID 155);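 further: 0% = growth of vehicle-only cultures of the same strain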; settings: S. cerevisiae rad50 strain growth inhibition, stronger effect = higher value
In short: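 Relative growth inhibition (compound vs vehicle) was measured in yeast with a defined repair-gene alteration.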

[2] = NCI Yeast Anticancer Drug Screen. Data for the mec2-1 strain (AID 157); settings: S. cerevisiae mec2-1 strain, stronger effect = higher value
In short: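 mec2-1 yeast strain, carrying an alteration in DNA damage repair or cell cycle control, was exposed to compounds; growth inhibition was measured relative to vehicle-treated controls.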

[3] = NCI Yeast Anticancer Drug Screen. Data for the sgs1 mgt1 strain (AID 161);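 further: 0% = growth of cultures given vehicle only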; settings: S. cerevisiae sgs1 mgt1 strain, stronger effect = higher value
In short: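 Yeast cells carrying a defined DNA-repair defect were exposed to test compounds. Growth inhibition was measured relative to vehicle-treated controls.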

[4] = NCI Yeast Anticancer Drug Screen. Data for the cln2 rad14 strain (AID 165);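 further: 0% = growth equal to vehicle treated cultures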; settings: S. cerevisiae cln2 rad14 strain, stronger effect = higher value
In short: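 Yeast carrying cln2 and rad14 alterations (cell cycle control and DNA damage repair) were exposed to compounds. Growth inhibition was measured against vehicle-treated controls.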

[5] = NCI Yeast Anticancer Drug Screen. Data for the bub3 strain (AID 167); settings: S. cerevisiae bub3 mutant strain, stronger effect = higher value
In short: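 Screening used yeast with an engineered genetic alteration affecting cell cycle control. Compound-exposed cultures were compared with vehicle cultures, and reduced growth was taken as inhibition.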

[6] = NCI Yeast Anticancer Drug Screen. Data for the mlh1 rad18 strain (AID 175); settings: S. cerevisiae mlh1 rad18 strain growth inhibition, stronger effect = higher value
In short: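 Growth inhibition of the yeast strain was measured after compound exposure and expressed relative to vehicle-treated controls. The strain carries defined defects in DNA damage repair.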

[7] = at 5.0 µM (retest, dose inferred, filed as 0.5)
[8] = at 50.0 µM (retest, dose inferred, filed as 5.0)

| Compound | growth inhibition [1, 7] | growth inhibition [1, 8] | growth inhibition ([1]; at 50.0 µM) | growth inhibition [2, 7] [%] | growth inhibition [2, 8] | growth inhibition ([2]; at 50.0 µM) | growth inhibition [3, 7] | growth inhibition [3, 8] | growth inhibition ([3]; at 50.0 µM) | growth inhibition [4, 7] [%] | growth inhibition [4, 8] | growth inhibition ([4]; at 50.0 µM) | growth inhibition [5, 7] | growth inhibition [5, 8] | growth inhibition ([5]; at 50.0 µM) | growth inhibition [6, 7] [%] | growth inhibition [6, 8] | growth inhibition ([6]; at 50.0 µM) |
| --- | --- | --- | --- | --- | --- | --- | --- | --- | --- | --- | --- | --- | --- | --- | --- | --- | --- | --- |
| NNC(=O)N/N=C(\CC1(O)C(=O)Nc2c(Cl)ccc(Cl)c21)c1ccc(F)cc1 (stereo unspecified) | 79% (active) | 91% (active) | 56.4% | 50 | 80% (active) | 39.5% | 72% (active) | 85% (active) | 37.4% | 64 | 74% (active) | 2.75% | 70% (active) | 80% (active) | 21.9% | 57 | 73% (active) | 50.3% |
| CCCCCCCCCSC(=S)N(C)NC(=O)c1ccccn1 | 14% | 70% (active) | 89% (active) | 6 | 81% (active) | 94% (active) | 4% | 82% (active) | 93.8% (active) | -3 | 71% (active) | 92.1% (active) | -7% | 78% (active) | 92% (active) | 8 | 85% (active) | 93.7% (active) |
| COc1c([N+](=O)[O-])cc(-c2ccccc2)cc1[N+](=O)[O-] | -4% | 89% (active) | 69.9% | 10 | 98% (active) | 65.3% | 14% | 93% (active) | 77.8% (active) | -2 | 58% | 67.5% |  |  |  | 26 | 96% (active) | 83.2% (active) |
| Cc1nn(-c2ccc(S(=O)(=O)[O-])cc2)c([O-])c1N=[N+](C)c1ccc(-c2ccc(N=Nc3ccc4c(S(=O)(=O)[O-])cc(S(=O)(=O)[O-])c(N)c4c3[O-])c([O-])c2)cc1[O-].[Cu+2].[Cu+2].[Na+] | 6% | -15% | -26.5% | -3 | -17% | 18.9% | 6% | -15% | -19.4% |  |  |  | -9% | -11% | -60.1% | -9 | -4% | 17.6% |
| O=c1c(O)cc2c(O)oc3c(=O)c(O)c(O)c4c(O)oc1c2c43 | 58% | 96% (active) | 88.4% (active) | 23 | 93% (active) | 57.2% | 41% | 90% (active) | 67.2% |  |  |  | 25% | 90% (active) | 85% (active) | 41 | 96% (active) | 66.2% |
| O=[N+]([O-])c1ccc2c(c1)Cc1cc(Cl)ccc1-2 | 7% | 6% | 14.1% | 2 | 5% | -13.9% | 1% | -2% | -11.4% |  |  |  | 4% | 7% | -14.3% | 6 | 5% | 46.1% |
| CCOC(=O)C(C=O)(C=O)c1ccccc1 |  |  |  | 4 | 19% | 8.5% | 7% | 18% | 61% | 4 | 24% | 43.2% | -3% | 14% | -36.4% | -1 | 32% | 44.5% |
| Ic1[nH]c(I)c(I)c1I | 13% | 97% (active) | 95.2% (active) | 16 | 98% (active) | 95% (active) |  |  |  | -2 | 96% (active) | 94.3% (active) | 14% | 98% (active) | 96.7% (active) | 11 | 95% (active) | 92.7% (active) |
| Cc1c(C(=O)O)nc(C(Br)(Br)Br)[nH]c1=O | 6% | 8% | 54.2% | 20 | 17% | 4.85% |  |  |  | 1 | 0% | 14.7% | 4% | 2% | 1.5% | 6 | 27% | 53% |
| CCCCCCCCCCCCCCCCNC(=O)/C(=C\c1ccccc1O)NC(=O)c1ccccc1 | 0% | 6% | 66.2% | -8 | -2% | 35.1% |  |  |  | 33 | -20% | 27.3% | 2% | 8% | 73.7% (active) | 18 | -6% | 67.6% |
